Data: the supplement of paper PMC6555819

Test system: RARg:RXRa (NR concentration 270 nM, RXRa partner concentration 90 nM)
Experiment: PBM binding z-score (relative to random genomic background probes); higher = stronger binding; sequences stand for … in GC…GCGATTGACAGCGTAGAATGAAGG
Outline: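 Custom Agilent 4×180K protein-binding microarrays carried double-stranded probes. Their 34-nt variable regions held direct-repeat seeds, single-nucleotide variants, half-site ablations and random human genomic background sequences. Arrays were incubated 1 h with ligand-free nuclear receptor dimers in PBS pH 7.4, 2% milk, 0.02% Triton X-100, 1 mM DTT, 0.2 mg/mL BSA and 0.4 mg/ml salmon testes DNA. Antibodies against each partner (one per run) detected binding, and scanned fluorescence was regression-normalized. Binding z-scores use random background probes as reference.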

Sequence	PBM binding z-score
TCTCGGAGGACACGAAAGGTCAGATCTCGACATC	4.58
CCTCGGAGGACAGAGGGTCAGAGCTGTCCGCTTT	2.45
ATCTCTAGGTAAGACTCAGTTTAGTGAAGAACGC	0.228
ATCGAAAGGTCGAAGGTGAGTATCCCCACCCGAA	3.95
AATACAGGGGCATCGTAGGCCAGAGTACGCACAG	0.978
CGTCCAAGGTCAAGTTCAGTGAAAGAGACTCGAA	6.6
CGTCCAAGGCCAGCAGGTCAGTGAAAGCGACGTG	1.85
GATACAGGGTCAAGGCTAGAGTACGCGTATTGAT	5.53
TGTCTAAGTTCAAAGGTAACGTAAGTATCCACAC	4.48
TCAGACAGGTGAATGTAACTCAGGTACGCAGTCG	0.399
TGAATGAGGGTATAAGATCAGGGAACGTTGCAAA	0.617
CCTATCAGTTGACCATAAGGGCAACCGAAGCTCG	1.48
CCTTACGGGTCACTGACACGTTATAGCATTTGGA	4.76
CCAGACAGGTGAGAAGATAACTCAGCCTCGATTA	0.21
CAAACTAGGTCACCAAAGGTCAAAGTCGAATGAC	7.87
CAGCCTAGGTCAGGGCCGGTATAGGAGGAACGTT	3.04
AGAATGAGGTTATACGTAGATCAGGCAAGAAAGT	1.78
GCAGACAGGTGAAACGCATGTAACTCAGGGTGGC	0.258
TCTATTAGTTGATTAGGGCACCCGAAACAGCGGA	0.623
AGTCAACGTTCATCTAGGTAACGTAAGATATGCT	0.363

Sequence	PBM binding z-score
GCTTGAAGATCAAGGTTAAGAAAGACTAAGCTAA	0.319
AGAATGACGTTATTAAGATCAGGGAATTGCGGTC	-0.146
TAGCCTAGGTCATGCGGTCCAGTATAGTGTCGGC	3.75
CAAACTAGGTCACTGGAAGGTCAAAGTCCGCATG	7.66
TCTCGGAGGACACGAAAGGTCAGAGCCCGACATC	4.91
CCTTACGGGTCAAGGTTCTAGCACGGGTGGTACG	4.78
ACCGACAGGTGAGTGAAGGTAACTCAGCTGGACG	0.0773
TCTATTACTTGATTAGGGCAACCGAAACAGCGGA	0.675
CCTGCTAGGTCAATGGTCAGCAAAAGCAGCTCGC	3.57
CCTATTAGTTGACCATAAGGGGAACCGAAGCTCG	0.438
ACTAGTTGGTCAGCTGAAGTCACACACAATTCGG	0.686
TCTTGTAGATCAATAGAGGTTCAGAAAGTGCGCT	0.234
CTGCCTAGGTCAGGGCCAGTATAGGAGGAACGTT	2.85
ACTCGGAGGACAAAGGTCAGAGCCACGCCAGTGA	6.18
CGAACGAGGGCGTGAGTTGATAGCAAATGCCGAT	0.0501
GGTACAGGGTCAGCTAGAGGCCAGAGTATGGAAA	6.72
TCTATTAGTTGAAGGGCTACCGACGAGTCCGTTT	0.0303
AGAATGAGCTTATTAAGATCAGGGAATTGCGGTC	-0.341
ACAGACAGGTGATGAAGGTGACTCAGGCTATCAT	0.646
ATCTCTAGGTAAAGTTCAGTGAGAGATCGATAGA	1.84
